Data taken from PubChem BioAssay (NCI).
The panel holds about 83,000 compounds, 20% with a hit somewhere; the sample as a whole holds those more often.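 Method: cells in 96-well plates; compound added at one concentration; 48 h incubation; percent growth measured; values under 10 scored active.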 Unmarked numbers belong to inactive results. Active and inactive are the calls of the source.

Experiments:
Test in all cases: NCI-60 one-dose screen, 48 h (100 = growth as untreated, 0 = no growth, -100 = all killed)
Settings in all cases: 10 µM unless noted
HCT-15 colon = tested on: HCT-15 colon
HT29 colon = tested on: HT29 colon
SNB-75 CNS = tested on: SNB-75 CNS
SNB-19 CNS = tested on: SNB-19 CNS
U251 CNS = tested on: U251 CNS
PC-3 prostate = tested on: PC-3 prostate
SK-MEL-5 melanoma = tested on: SK-MEL-5 melanoma
UACC-62 melanoma = tested on: UACC-62 melanoma
LOX IMVI melanoma = tested on: LOX IMVI melanoma
SK-MEL-28 melanoma = tested on: SK-MEL-28 melanoma

Structure (SMILES)	growth (HCT-15 colon)	growth (HT29 colon)	growth (SNB-75 CNS)	growth (SNB-19 CNS)	growth (U251 CNS)	growth (PC-3 prostate)	growth (SK-MEL-5 melanoma)	growth (UACC-62 melanoma)	growth (LOX IMVI melanoma)	growth (SK-MEL-28 melanoma)
CCNC(=S)N(Cc1ccccc1)Cc1ccccc1	111%	98.8%	103%	123%	96.4%	95.3%	101%	91.7%	112%	110%
OC(c1cc2c(Cl)cc(Cl)cc2c2cc(C(F)(F)F)ccc12)C1CCCCN1 (stereo not given)	-66.8% (active)	-80.5% (active)	-91% (active)	-72.8% (active)	-93% (active)	-84% (active)	8.25% (active)	-72.4% (active)	-66.2% (active)	-75.4% (active)
N[C@@H](CO)C(=O)O	109%	109%	93.3%	105%	102%	96.8%	104%	91.9%	130%	107%
Cc1nc2ccc(Nc3nc(NCCN4CCOCC4)nc(Nc4ccc(F)cc4)n3)cc2n1Cc1ccccc1	-0.585% (active)	-33.6% (active)	50.6%	78.7%	28.7%	71.5%	14.2%	-24.8% (active)	5.7% (active)	-67.2% (active)
OC(c1cc(-c2ccc(C(F)(F)F)cc2)nc(-c2ccc(C(F)(F)F)cc2)c1)C1CCCCN1 (stereo not given)	-71% (active)	-81.7% (active)	-82.9% (active)	-66.2% (active)	-85% (active)	-86.1% (active)	-78.2% (active)	-84.3% (active)	-65.8% (active)	-88.5% (active)
CC(C)NC(=O)OCC#CCOC(=O)NC(C)C	108%	104%	89.5%	97.5%	99.5%	97%	106%	99.6%	104%	104%
CCn1c(CN2CCN(Cc3ccccc3)CC2)nc2cc(NC(=O)c3cccs3)ccc21	3.47% (active)	-55.6% (active)	-96.6% (active)	-41.7% (active)	-91.4% (active)	-51.5% (active)	-98.9% (active)	-92.8% (active)	-89.7% (active)	-91.2% (active)
CC(=O)N1N=C(c2ccc(C)cc2)CC1c1cn(-c2ccccc2)nc1-c1cccc(Nc2ccnc3cc(Cl)ccc23)c1 (stereo not given)	62.2%	47.7%	102%	83.4%	14.9%	99.8%	73.8%	82.2%	10.4%	51.9%
Nc1nc(N)c2c(n1)NC(c1sc(Cl)nc1Cl)CC(c1ccccc1)=N2 (stereo not given)	27.9%	12.6%	30.1%	61.7%	33.3%	59.5%	33.5%	45.7%	41.5%	62.3%
Cc1c(O)c(=O)n(-c2ccccc2)n1C	92.7%	103%	98.3%	106%	105%	92%	110%	98.7%	105%	111%
Oc1ccc(Nc2ncnc3c2sc2ncccc23)cc1	50.9%	43.4%	40.9%	27.6%	24.4%	47.4%	27.7%	3.13% (active)	8.47% (active)	65.7%
Oc1ccc(CCCCCCc2ccc(O)cc2)cc1	74.5%	83.6%	51.1%	112%	54.7%	57.9%	50.2%	13.7%	53.3%	104%
Cn1nc(C(F)(F)F)cc1-c1c[nH]c(OCc2ccc(Cl)cc2)c(-c2ccc(Cl)c(C(F)(F)F)c2)c1=O	6.6% (active)	5.99% (active)	-6.2% (active)	21.1%	8.33% (active)	5% (active)	-63.9% (active)	-14.9% (active)	7.07% (active)	10.1%
CC(C)COC(=O)NC(C)(C)C	98%	93%	86.7%	111%	107%	102%	109%	107%	103%	113%
COc1ccc(NC(=O)C2c3ccccc3C(=O)N(CC(C)C)C2c2cccs2)cc1 (stereo not given)	98.9%	101%	92.6%	111%	96%	95.1%	89.1%	89.5%	86.3%	105%
CCOc1ccc([C@@H]2[C@@H](Oc3ccccc3)C(=O)N2c2cc(OC)c(OC)c(OC)c2)cc1	10.8%	5.82% (active)	65.6%	35.4%	21.7%	25.6%	-18.7% (active)	26%	26.7%	64.8%
CCOC(=O)c1ccccc1SC(C[N+](=O)[O-])c1ccccc1 (stereo not given)	59.6%	5.22% (active)	85.1%	95.2%	81.8%	78%	84.3%	97.8%	30.9%	98.3%
CC1C2CCC(C2)C1COCCOCCO (stereo not given)	98.3%	102%	109%	123%	91.9%	101%	106%	104%	94.9%	109%
COc1ccc2c(c1)CCCC21C(=O)Nc2c(Cl)cccc21 (stereo not given)	85%	21.1%	41%	82.9%	54.1%	74.4%	76.8%	58%	71.3%	64.7%
O=C(Nc1ccc(Oc2ccc(Nc3nc4ccccc4s3)cc2)cc1)Nc1ccc(Cl)c(C(F)(F)F)c1	8.45% (active)	-10.9% (active)	16.7%	22.5%	2.67% (active)	3.08% (active)	-84.8% (active)	1.63% (active)	-88.3% (active)	25.3%
O=[N+]([O-])c1cc(F)c2cccnc2c1O	92.1%	111%	86%	93%	91.9%	96.6%	90.2%	92.9%	84.7%	135%
CCCCn1cnc(-c2cc(-c3ccccc3)cc(C(F)(F)F)c2)n1	104%	101%	98.9%	98.6%	97.7%	82.7%	101%	90.3%	105%	109%
COc1ccc(-c2nsc3c2NC(=O)CC3c2ccc3c(c2)OCO3)cc1 (stereo not given)	29.4%	3.39% (active)	7.61% (active)	57.5%	12.2%	3.81% (active)	25.8%	42.7%	37.9%	56.5%
Brc1ccccc1Cn1c(-c2cncs2)nc2ccccc21	82.8%	80.7%	53%	84.6%	84.8%	57.2%	76.2%	70.1%	75.8%	104%
CCCCCCCCCCCCCCCCCC1=NC(C)(C)CN1C(C)(C)CO	1.33% (active)	-100% (active)	-1.88% (active)	37.2%	-100% (active)	-1.05% (active)	-53% (active)	-86.9% (active)	-100% (active)	-100% (active)
Clc1ccc(-c2nc(Br)cn3ccnc23)cc1	86.1%	87.6%	91%	82.5%	78.2%	81.6%	80.7%	77.4%	77.8%	100%
C#CCNC(=S)N/N=C(\C)c1ccccn1	28.4%	31.5%	43.4%	38.8%	23.1%	48.1%	-30.5% (active)	-5.96% (active)	15.3%	55.3%
COc1ccc(C(=O)C(CN(C)C)c2ccccc2)cc1 (stereo not given)	-49.3% (active)	19.1%	25.1%	91.2%	31.6%	52.4%	43.7%	33.8%	10.3%	-44.9% (active)
